This is part of a sample that, as a whole, favours compounds with a hit. Of some 83,000 tested, about 20% had one in any assay.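 Assay: single dose, 48 h. Readout: percent growth (0 = no net growth; negative = cell death). Active: <10.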 Unmarked numbers belong to inactive results. Calls of active or inactive are those of the source.

Test systems include SK-MEL-2 melanoma; EKVX NSCLC; SN12C renal; UO-31 renal; TK-10 renal; ACHN renal; CAKI-1 renal; A498 renal; CCRF-CEM leukemia; MOLT-4 leukemia; SR leukemia; RPMI-8226 leukemia; OVCAR-8 ovarian; OVCAR-5 ovarian; SK-OV-3 ovarian; IGROV1 ovarian; OVCAR-3 ovarian; HS 578T breast; NCI/ADR-RES ovarian.
Assay in all cases: NCI-60 one-dose screen, 48 h (100 = growth as untreated, 0 = no growth, -100 = all killed)
Conditions in all cases: 10 µM unless noted

For `CCN(CC)c1ccc2cc(C(Nc3ccc(C)cc3)c3nnnn3C(C)(C)C)c(=O)oc2c1` (stereo not drawn), the growth in the assay on SK-MEL-2 melanoma is 94.3%; with EKVX NSCLC it was 86.9%; in the assay with SN12C renal it was 91.8%; in the assay with UO-31 renal, 72.5%; with TK-10 renal, 90.7%; in the assay on ACHN renal, 98.2%. For the same compound, the growth in the assay with CAKI-1 renal is 79.2%; in the assay on A498 renal, 94.7%; in the assay with CCRF-CEM leukemia it was 98.6%; with MOLT-4 leukemia it was 65.5%; in the assay with SR leukemia, 94.5%; in the assay on RPMI-8226 leukemia, 87.4%. Moreover, the growth was 98.4% with OVCAR-8 ovarian; 101% in the assay with OVCAR-5 ovarian; 102% in the assay with SK-OV-3 ovarian; 97.4% in the assay with IGROV1 ovarian; 101% in the assay with OVCAR-3 ovarian; 90.7% with HS 578T breast. Besides, in the assay with NCI/ADR-RES ovarian, the growth is 90.6%.
For the compound `CC1(C)CC[C@]2(C(=O)OC(=O)[C@]34CCC(C)(C)C[C@@H]3C3=CC[C@@H]5[C@@]6(C)CCC(=O)C(C)(C)[C@@H]6CC[C@@]5(C)[C@]3(C)CC4)CC[C@]3(C)C(=CC[C@@H]4[C@@]5(C)CCC(=O)C(C)(C)[C@@H]5CC[C@]43C)[C@H]2C1`, the growth is 76.1% [100 µM] with SK-MEL-2 melanoma; 81.3% [100 µM] with EKVX NSCLC; 55.8% [100 µM] in the assay with SN12C renal; 59.9% [100 µM] in the assay on UO-31 renal; 95.3% [100 µM] in the assay with TK-10 renal; 73.8% [100 µM] in the assay with ACHN renal. For the same compound, the growth in the assay on CAKI-1 renal was 45.6% [100 µM]; in the assay with A498 renal, 95.6% [100 µM]; in the assay on CCRF-CEM leukemia, 44.4% [100 µM]; with MOLT-4 leukemia, 41.5% [100 µM]; with SR leukemia, 65% [100 µM]; in the assay on RPMI-8226 leukemia it was 61% [100 µM]. For the same compound, the growth in the assay on OVCAR-8 ovarian was 59.8% [100 µM]; in the assay with OVCAR-5 ovarian, 98.3% [100 µM]; with SK-OV-3 ovarian, 72.9% [100 µM]; in the assay on IGROV1 ovarian, 84.4% [100 µM]; with OVCAR-3 ovarian, 74% [100 µM]; in the assay on HS 578T breast, 57.3% [100 µM]. Further, the growth with NCI/ADR-RES ovarian was 69.5% [100 µM].
As for `CC(C)=CC/C=C(/C)[C@H]1CC[C@]2(C)[C@@H]1CC[C@@H]1[C@@]3(C)CCCNC(C)(C)[C@@H]3CC[C@]12C`, the growth was -70% [100 µM] (active) in the assay on SK-MEL-2 melanoma; -71.2% [100 µM] (active) in the assay on EKVX NSCLC; -85.2% [100 µM] (active) with SN12C renal; -82.1% [100 µM] (active) with UO-31 renal; -67% [100 µM] (active) with TK-10 renal; -77% [100 µM] (active) in the assay on ACHN renal. For the same compound, the growth is -79.9% [100 µM] (active) with CAKI-1 renal; -88.6% [100 µM] (active) with A498 renal; -15.7% [100 µM] (active) in the assay with CCRF-CEM leukemia; -25.6% [100 µM] (active) in the assay with MOLT-4 leukemia; 15.2% [100 µM] with SR leukemia; -40.1% [100 µM] (active) in the assay with RPMI-8226 leukemia. For the same compound, the growth with OVCAR-8 ovarian is -29.5% [100 µM] (active); in the assay with OVCAR-5 ovarian, -85.9% [100 µM] (active); with SK-OV-3 ovarian it was -66.8% [100 µM] (active); with IGROV1 ovarian, -74.1% [100 µM] (active); in the assay on OVCAR-3 ovarian, -47.8% [100 µM] (active); in the assay on HS 578T breast, -50.2% [100 µM] (active). In addition, in the assay on NCI/ADR-RES ovarian, the growth was -69.6% [100 µM] (active).
With `Cc1cnc(N)nc1OCC(C)(C)CNC(=O)c1cccc(-c2ccc(S(=O)(=O)Nc3ccc4c(c3)N(C(=O)C3CC3)CCC4)cc2)c1`, the growth was 67.7% in the assay on SK-MEL-2 melanoma; 62.9% in the assay on EKVX NSCLC; 68.5% with SN12C renal; 62% with UO-31 renal; 76.6% in the assay with TK-10 renal; 70.2% with ACHN renal. The growth in the assay with CAKI-1 renal is 52.1%; with A498 renal, 37.3%; in the assay with CCRF-CEM leukemia, 61.7%; with MOLT-4 leukemia it was 29.1%; with SR leukemia, 79.9%; in the assay with RPMI-8226 leukemia, 44.6%. Also, the growth in the assay on OVCAR-8 ovarian was 62.3%; with OVCAR-5 ovarian, 79.4%; in the assay with SK-OV-3 ovarian, 68.2%; with IGROV1 ovarian, 63.4%; with OVCAR-3 ovarian, 68.2%; with HS 578T breast it was 64.4%. The growth with NCI/ADR-RES ovarian is 105%.
As to `CC(=O)OC[C@]12CC[C@@H]([C@@H](C)C(N)=O)[C@@H]1[C@H]1CC[C@@H]3[C@@]4(C)CC[C@H](OC(C)=O)C(C)(C)[C@@H]4CC[C@@]3(C)[C@]1(C)CC2`, the growth in the assay on SK-MEL-2 melanoma is -77.6% [100 µM] (active); with EKVX NSCLC, -25.2% [100 µM] (active); in the assay with SN12C renal it was -91.6% [100 µM] (active); in the assay with UO-31 renal it was -97.5% [100 µM] (active); in the assay with TK-10 renal, -35.4% [100 µM] (active); in the assay with ACHN renal, -75.7% [100 µM] (active). For the same compound, the growth is -45.8% [100 µM] (active) with CAKI-1 renal; -81.7% [100 µM] (active) in the assay on A498 renal; -12.4% [100 µM] (active) in the assay with CCRF-CEM leukemia; -29.1% [100 µM] (active) in the assay with MOLT-4 leukemia; 10.8% [100 µM] in the assay with SR leukemia; -18.3% [100 µM] (active) in the assay with RPMI-8226 leukemia. In addition, the growth is -31.7% [100 µM] (active) in the assay on OVCAR-8 ovarian; -77.4% [100 µM] (active) in the assay on OVCAR-5 ovarian; -11.9% [100 µM] (active) in the assay with SK-OV-3 ovarian; -71.3% [100 µM] (active) with IGROV1 ovarian; -76.2% [100 µM] (active) in the assay on OVCAR-3 ovarian; -33% [100 µM] (active) with HS 578T breast. Besides, the growth with NCI/ADR-RES ovarian is -57.3% [100 µM] (active).
Regarding `C=C(C)[C@@H]1CC[C@]2(C(N)=O)CC[C@]3(C)[C@H](CC[C@@H]4[C@@]5(C)CC[C@H](O)C(C)(C)[C@@H]5CC[C@]43C)[C@@H]12`, the growth in the assay with SK-MEL-2 melanoma was -31.2% [100 µM] (active); in the assay with EKVX NSCLC, -10.3% [100 µM] (active); with SN12C renal, -45.8% [100 µM] (active); in the assay on UO-31 renal it was -100% [100 µM] (active); in the assay with TK-10 renal, -69.8% [100 µM] (active); in the assay on ACHN renal it was -80.3% [100 µM] (active). The growth is -64.3% [100 µM] (active) in the assay on CAKI-1 renal; -28.3% [100 µM] (active) in the assay with A498 renal; 3.11% [100 µM] (active) in the assay with CCRF-CEM leukemia; 1.86% [100 µM] (active) in the assay on MOLT-4 leukemia; 15.5% [100 µM] in the assay with SR leukemia; -19.8% [100 µM] (active) with RPMI-8226 leukemia. For the same compound, the growth with OVCAR-8 ovarian was -64.8% [100 µM] (active); with OVCAR-5 ovarian, -21.6% [100 µM] (active); in the assay on SK-OV-3 ovarian, -45.7% [100 µM] (active); in the assay with IGROV1 ovarian, -58.1% [100 µM] (active); in the assay on OVCAR-3 ovarian, -46.6% [100 µM] (active); in the assay on HS 578T breast, -1.7% [100 µM] (active). In addition, in the assay on NCI/ADR-RES ovarian, the growth is -8.91% [100 µM] (active).
For the compound `O=C(N=c1n(-c2ccccc2)nc2n1CCN2C1=NCCN1)c1ccc(Cl)cc1`, the growth with SK-MEL-2 melanoma was 106%; in the assay on EKVX NSCLC, 93.9%; in the assay on SN12C renal it was 80.1%; with UO-31 renal, 57.9%; in the assay with TK-10 renal, 89.5%; with ACHN renal, 96.7%. Moreover, the growth is 79.2% with CAKI-1 renal; 68.3% in the assay on A498 renal; 77.8% in the assay with CCRF-CEM leukemia; 77.7% with MOLT-4 leukemia; 43.6% in the assay with SR leukemia; 91.9% with RPMI-8226 leukemia. The growth in the assay with OVCAR-8 ovarian was 98.7%; in the assay on OVCAR-5 ovarian, 95.9%; in the assay on SK-OV-3 ovarian, 90.2%; with IGROV1 ovarian, 58%; in the assay with OVCAR-3 ovarian, 91.7%; in the assay with HS 578T breast it was 93.1%. Further, the growth in the assay on NCI/ADR-RES ovarian is 93.6%.

The values are drawn from PubChem BioAssay (NCI).
